The list is not random: actives were taken first. Their share in the collection is about 2.8%.
Giardia kill: kills Giardia lamblia; Giardia lamblia trophozoite viability; AID 540267; activity change, % at 7.66 µM, hits read low; actives 0.15% (n = 340,000); in the data active = activity change below about -80%; inconclusive = between about -30% and that limit;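 note: parasites exposed to compound for two days anaerobically before the ATP read; % is set by controls: 0 for no effect and ±100 for the full control effect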
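Compounds were tested on trophozoites seeded at 100 cells/well and held 48 hrs at 37 deg C anaerobically. An ATP-based luminescent kit measured the remaining live cells.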
DRD3 antagonist: blocks the human D3 dopamine receptor. D3R cells, DiscoveRx beta-arrestin luminescence, antagonist mode; active compounds read low. actives 2.5% (n = 360,000). AID 652054. max response, negative = inhibition, %. P35462; in the data active = max response below about -50%; inconclusive = no clear call, values can overlap the other calls; note: % is set by controls: 0 for no effect and ±100 for the full control effect
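Cells plated overnight at 1500 cells/well, then exposed to library compounds with dopamine controls for 90 minutes at 37 degrees C. DiscoveRx reagent added for 30–60 minutes at room temperature; luminescence read, quantitative HTS format.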
D3 ag: agonists of human D3 dopamine receptor | AID 652048 | max activation, % | D3R DiscoveRx beta-arrestin cells, luminescence, 90 min | actives 0.58% (n = 410,000); in the data active = max activation above about 30%; note: 0% is about no effect
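Cells at 1500/well, incubated overnight, then treated with pinned compounds (dopamine as control) for 90 min at 37 degrees C. DiscoveRx reagent added for 30 - 60 minutes at room temperature; luminescence read.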
B2AR arrestin: beta2AR (human) beta-arrestin recruitment activity; P07550; actives 0.02% (n = 330,000); AID 492947; Potency, µM (highest dose often 46.1 µM), without a hit: top-dose activation, most hits filed as activators; beta-arrestin recruitment to beta2AR, cell-based reporter; active = well fitted activation curve with a large enough effect; inconclusive = small, poorly fitted or top-dose-only effect;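 note: potency is the fitted concentration of half-maximal effect; 0% = DMSO controls and full agonism = EC100 isoproterenol or metaproterenol; nearly all actives have a fitted effect of over 65% in size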
Target sequence (P07550 whole entry, looked up): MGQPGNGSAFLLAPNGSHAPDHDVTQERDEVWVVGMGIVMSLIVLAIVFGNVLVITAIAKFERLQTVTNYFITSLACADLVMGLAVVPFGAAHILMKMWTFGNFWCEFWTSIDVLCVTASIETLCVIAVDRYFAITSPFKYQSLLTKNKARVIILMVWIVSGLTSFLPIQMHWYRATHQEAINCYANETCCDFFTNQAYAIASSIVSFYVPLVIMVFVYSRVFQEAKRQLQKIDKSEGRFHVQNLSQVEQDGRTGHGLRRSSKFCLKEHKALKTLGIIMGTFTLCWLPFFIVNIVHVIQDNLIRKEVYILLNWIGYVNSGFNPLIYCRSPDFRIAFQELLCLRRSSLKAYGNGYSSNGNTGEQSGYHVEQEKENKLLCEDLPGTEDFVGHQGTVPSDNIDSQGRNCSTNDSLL
Active calls of the source: *; ? = inconclusive; nt = no result shown; ! = not active in a repeat.

SMILES	Giardia kill	DRD3 antagonist	D3 ag	B2AR arrestin
Cc1cc(OC(C)C(=O)NC2CCN(Cc3ccccc3)CC2)c2c(C)cc(=O)oc2c1 (stereo not drawn)	-14.3	-62.0*	-17.6	0.3%
CCOC(=O)c1cc(CC)sc1NC(=O)c1ccc(N2C(=O)CCC2=O)cc1	6.6	17.2	50.5*	0.2%
CC(C)c1ccc(S(=O)(=O)/N=C2/C=C(Sc3ncn[nH]3)C(=O)c3ccccc32)cc1	-7.7	-75.2*	-6.1	-0.6%
CCCCOc1ccc(C2C(=O)N(C3CCCCC3)CC(=O)N2CCCC)cc1 (stereo not drawn)	nt	nt	-7.2	nt
Cc1ccc(S(=O)(=O)N2CCC(C(=O)Nc3ccc4c(c3)COC4=O)CC2)cc1	2.4	-65.0*	-1.0	-0.4%
OC(COCc1cccs1)CN1CCN(c2cccc(Cl)c2)CC1 (stereo not drawn)	9.2	-56.1*	-6.3	-0.6%
Cc1cccc(CCN2CCN=C2Nc2ccccc2)c1	-4.9	-56.4*	-45.7	0.1%
COc1ccc(OC)c(Nc2nc3ccccc3n3c(C)nnc23)c1	nt	nt	1.9	nt
CC/C(=N\Nc1ccccc1[N+](=O)[O-])c1ccc(O)cc1	0.2	-57.4*	-11.5	0.1%
Cc1cc2c(OCC(O)CNC3CCCCC3)cccc2[nH]1 (stereo not drawn)	1.0	-59.0*	-29.4	0.0%
CO[C@@H]1[C@@H](O[C@@H]2O[C@H](C)[C@@H](O[C@H]3C[C@@](C)(O)[C@@H](O)[C@H](C)O3)[C@H](N(C)C)[C@H]2O)[C@@H](CC=O)C[C@@H](C)[C@@H](O[C@@H]2CC[C@H](N(C)C)[C@@H](C)O2)/C=C/C=C/C[C@@H](C)OC(=O)C[C@H]1OC(C)=O	nt	nt	8.7	nt
CCOC(=O)C1CCN(Cc2cn3c(-c4ccc(OC)cc4)nnc3s2)CC1	nt	nt	-13.7	nt
CCc1nc2c(OCC=C(C)C)cccn2c1N(C)C(=O)c1ccc(OC)cc1	nt	-60.6*	2.1	nt
CCCCN(CCCC)CCCNC(=O)c1cc(-c2ccc(Cl)s2)nc2ccccc12	nt	nt	-21.7	nt
CCc1cc(=O)oc2cc(C)cc(OC(C)C(=O)NC3CCN(Cc4ccccc4)CC3)c12 (stereo not drawn)	22.1	-13.8	-14.8	0.0%
O=C(c1cccc2ccccc12)N1CCC(N2CCN(c3ccccc3)CC2)CC1	0.3	-58.2*	74.5*	0.4%
Cc1ccc(/C(C#N)=C\c2ccc(N3CCOCC3)o2)cc1	2.4	-64.8*	-27.0	-0.2%
CCCCCC[N+](C)(C)CC/C=C1/c2ccccc2Sc2ccc(Cl)cc21	-21.5	-105.4*	-9.6	-0.7%
CC(C)(C)c1ccccc1OCCCCN1CCCC1	-6.9	-68.0*	-16.7	-0.2%
COc1cc(OC)c(OC)cc1CN1CCCC(C(=O)c2ccc3c(c2)OCO3)C1 (stereo not drawn)	-0.9	-93.2*	-17.5	0.4%
O=C(NCc1ccc(Cl)cc1Cl)c1cccc(N2CCCS2(=O)=O)c1	nt	nt	-5.0	nt
CCCCNc1c(-c2ccc(OC)c(SC3CCCCC3)c2)nc2cnccn12	12.7	259.0	44.8*	0.1%
CCc1ccc(NC(=O)CN2C(=O)CSc3ccc(S(=O)(=O)N(C)C)cc32)cc1	nt	nt	1.5	nt
CN1CCc2c(c3ccccc3n2Cc2ccccc2)C1	6.7	-91.3*!	-93.7	0.1%
COc1ccc(OCC(CO)N2CCN(c3ccccc3)CC2)cc1 (stereo not drawn)	-1.8	?	36.7*	nt
SMILES	Giardia kill	DRD3 antagonist	D3 ag	B2AR arrestin
NS(=O)(=O)c1ccc(CCNC(=O)c2nc(SCc3ccccc3F)ncc2Cl)cc1	nt	nt	6.6	nt
Cn1cnnc1SCc1ccc(C(=O)N/N=C(\CCC(=O)O)c2ccc(C(C)(C)C)cc2)cc1	6.4	-53.9*	1.7	-1.6%
CCNC(=S)NC1CC2CCCC(C1)N2Cc1ccc(C)cc1 (stereo not drawn)	?	-117.9*	-7.7	0.4%
C/C(=N\NC(=O)c1cccc(S(=O)(=O)Nc2ccccc2Cl)c1)c1ccc(-n2ccnc2)cc1	0.1	-52.0*	9.3	0.0%
CCc1ccccc1Nc1cc(C(=O)NC2CCC(C)CC2)c2ccccc2n1 (stereo not drawn)	nt	nt	-7.4	nt
CC(CCN1CCN(CCO)CC1)c1ccccc1 (stereo not drawn)	-21.1	4.7	-9.8	0.3%
O=c1[nH]c2cc3c(cc2cc1C(c1nnnn1Cc1ccccc1)N1CCCCCC1)OCCO3 (stereo not drawn)	2.2	-18.6	-0.6	-0.5%
COc1ccc(-c2csc(C(C)(NC(C)=O)c3ccc(OC)cc3)n2)cc1 (stereo not drawn)	nt	-50.6*	-9.7	nt
COc1ccccc1NC(=O)CSc1nc2c(oc3ccccc32)c(=O)n1C	13.8	67.4	31.2*	0.3%
COC(=O)CC1Oc2ccc(Cl)cc2-n2cc(-c3ccc(F)cc3)nc21 (stereo not drawn)	nt	nt	49.7*	nt
COc1ccc(OC)c(CCNC(=O)CCCn2c(=O)c3cccn3c3ccc(F)cc32)c1	nt	nt	4.4	nt
CC1=C(C(=O)Nc2ccccc2Br)C2(CCC(C)CC2)OC1=O (stereo not drawn)	nt	nt	7.9	nt
CCCOC(=O)c1c(NC(=O)/C=C/c2cnn(C)c2C)sc(C(=O)OCC)c1C	-7.4	35.9	20.2	1.6%
Cc1ccc(S(=O)(=O)N/N=C/c2c(F)cccc2Cl)cc1	16.1	-87.3*	-6.8	0.3%
COC(=O)CC1Oc2ccc(F)cc2-n2cc(-c3ccc(Cl)cc3)nc21 (stereo not drawn)	nt	nt	-15.8	nt
CC(NS(=O)(=O)c1ccc(Br)cc1)C(c1cccs1)N1CCN(C)CC1 (stereo not drawn)	-13.9	-52.2*	-9.7	-0.3%
CCC1CN(C(=O)Nc2cccc(OC)c2)c2ccccc2O1 (stereo not drawn)	nt	nt	-16.3	nt
O=C(/C=C/c1ccc(Br)cc1)c1ccc(NC2=NCCCS2)cc1	-17.5	-55.1*	-26.7	-0.7%
COc1cc(-c2nc3ccc(C)cn3c2NCc2ccccc2)ccc1SC1CCCCC1	-4.1	92.7	23.7	-0.2%
COc1ccc(-c2oc3ncn4nc(COc5ccccc5C)nc4c3c2-c2ccc(OC)cc2)cc1	nt	nt	9.0	nt
O=C(c1ccco1)N1CCN(CC(O)COc2ccc(Br)cc2)CC1 (stereo not drawn)	-13.4	-6.3	34.7*	-0.1%
COc1ccc(Cl)cc1NC(=O)Nc1cccc([N+](=O)[O-])c1C	-4.3	-76.1*	-16.7	0.0%
CCC(CC)C(=O)NCc1nc2cccnc2n1Cc1ccc(F)cc1	nt	nt	-10.6	nt
CCOc1ccc(/C=N/Nc2ccccn2)cc1OC	-8.1	?	-14.2	0.5%
O=C(CCc1nc(-c2ccccc2F)no1)NC1CCN(Cc2ccccc2)CC1	-6.0	-51.1*	-0.9	3.1%
SMILES	Giardia kill	DRD3 antagonist	D3 ag	B2AR arrestin
Clc1ccc(CN2CCC(c3ccccc3)CC2)cc1	?	-130.7*	0.6	-0.7%
CCOC(=O)c1c(O)c2c(n(Cc3ccco3)c1=O)CCCC2	-4.1	57.6	43.6*	-1.2%
Clc1ncc(CN2CCN(c3ccccc3)CC2)s1	14.9	-12.2	39.2*	-0.2%
Cc1ccc2c(c1)-c1cc(C)nn1C(c1cc(Br)ccc1O)N2 (stereo not drawn)	nt	nt	-20.2	nt
CCCCCCNS(=O)(=O)c1ccc(OC)c(OC)c1	-6.9	17.1	31.8*	-0.4%
O=S(=O)(c1ccccc1)N1CCN(c2nc(-c3ccc(F)cc3)nc3cc(Cl)ccc23)CC1	-6.4	nt	nt	nt
O=C(NCc1ccc2c(c1)OCO2)C1CCN(Cc2cnn(-c3ccccc3)c2-n2cccc2)CC1	-1.1	?	-12.9	nt
O=C(Nc1c(C(=O)N2CCN(c3ccccc3F)CC2)oc2ccccc12)c1ccc(Br)o1	nt	nt	-10.6	nt
Cc1cc2c(OCC(O)CN3CCCCC3)cccc2[nH]1 (stereo not drawn)	-12.8	-15.7	-7.3	0.1%
COc1ccc(OCC(=O)N2CCN(C(=O)c3ccco3)CC2)cc1	-9.7	-54.0*	-5.8	0.1%

From PubChem
